# Experimental data reported in PubChem BioAssay (NCI).
# Where “and” joins values, the source holds several entries; their conditions need not be identical. Identical values can stand only once. The panel holds about 83,000 compounds, 20% with a hit somewhere; the sample as a whole holds those more often.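 Single-dose data. Exposure time 48 hours. Values below 10 considered active.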 Calls of active or inactive are those of the source.
# Tested on: RPMI-8226 leukemia
# Assay: NCI-60 one-dose screen, 48 h (100 = growth as untreated, 0 = no growth, -100 = all killed)
# Details: 10 µM
# Procedure: Growth inhibition of the RPMI-8226 human tumor cell line is measured as a screen for anti-cancer activity. Cells are grown in 96 well plates and exposed to the test compound for 48 hours. Compounds are tested at a single concentration, which is 10^-5 M for most compounds. The reported endpoint is percent growth (GI% or GIPRCNT), where numbers from 0 - 100% represent growth inhibition, and numbers from -100% - 0 represent cell death. For example, a value of 40 represents 60% growth inhibition. A value of 0 means no net growth occurred over the course of the experiment. A value of -40 indicates 40% of cells at the beginning of the experiment died by the end of the experiment. A value of -100 means all cells are dead at the end of the experiment.
# NCI-60 Human Tumor Cell Lines Screen was performed using the standard one-dose NCI protocol, which is described in more detail at https://dtp.cancer.gov/discovery_development/nci-60/default.htm.
# Compounds with GIPRCNT values below 10 were considered active. Activity score was based on GIPRCNT using the following formula: […]
# Score is 0 for GIPRCNT values of 100 or above, 50 for GIPRCNT values of 0, and 100 for GIPRCNT values of -100.
row,Compound,growth
1,CS/C(=C\c1ccc(C(=O)c2ccc(C)cc2)n1C)S(C)=O (stereo not given),70.2% (inactive)

# Same assay, conditions: 10 µM unless noted
row,Compound,growth
1,Cc1ccc(C(=O)c2ccc(C)cc2)cc1,86.8% (inactive) and 96.4% (inactive)
2,COC(=O)c1nc(N)nc(C(=O)OC)c1C(=O)c1ccc(F)cc1,112% (inactive)
3,Nc1ccccc1SC(CC(=O)c1ccccc1)c1cccc([N+](=O)[O-])c1 (stereo not given),-30.1% (active) and -4.39% (active)
4,N=C(N)N1CCc2ccccc2C1,74.5% (inactive) and 80.8% (inactive)
5,CCN(CC)CCO/N=C1\CC(c2ccc(OC)c(OC)c2)Oc2ccccc21 (stereo not given),87.8% (inactive)
6,CCCCCCC(C)CC1=C(O)c2ccccc2C(=O)C1=O (stereo not given),37.6% (inactive)
7,OC(CC(c1ccccc1)c1cccc2ccccc12)(c1ccccc1)c1ccccc1 (stereo not given),88.4% (inactive) and 67.4% (inactive)
8,N=C(N=C(N)N)N1CCOCC1,113% (inactive) and 107% (inactive)
9,CC1(C)CC(=O)NC1=O,108% (inactive)
10,O=C1c2ccccc2C(c2ccccc2)C1c1ccccc1 (stereo not given),63.4% (inactive)
11,COc1ccc(CCn2cnn3c(=O)c4ccccc4nc3c2=O)cc1OC,95.7% (inactive) and 92.2% (inactive)
12,O=C(O)c1cccc(Br)c1,103% (inactive) and 104% (inactive)
13,COc1ccc(CCN=Cc2ccc(Cl)cc2)cc1OC,108% (inactive)
14,CCc1ccccc1-n1[nH]c(C)c(C=N)c1=O,107% (inactive)
15,CCC(C)(O)CCC(C)(O)CC (stereo not given),108% (inactive)
16,CC1=CC(=O)c2cccc(NC3=NCCO3)c21,91.6% (inactive)
17,S=c1nn[nH]n1C1CCCCC1,109% (inactive)
18,CC(NC(=O)CCl)c1ccccc1 (stereo not given),107% (inactive)
19,CC(C)(C)C1=CC(=O)C(C(C)(C)C)=CC1=O,86.9% (inactive) and 102% (inactive)

row,Compound,growth
1,COCCNC(C)=O,114% (inactive)
2,Cc1cc(-c2ccc(N=Nc3c(C)nn(-c4ccc(S(=O)(=O)O)cc4)c3O)c(C)c2)ccc1N=Nc1ccc(O)c(C(=O)O)c1,81.7% (inactive)
3,Clc1ccc(/C=C/c2ccc3ccccc3n2)cc1,5.44% (active) and 63% (inactive) and 86.9% (inactive)
4,COc1ccc(CCl)c(C)c1OC,106% (inactive)
5,O=C(/C=C/C=C/c1ccc2c(c1)OCO2)N1CCCCC1,102% (inactive) and 124% (inactive)
6,CCOC(=O)C1=C(C)NC(C)=C(C(=O)OCC)C1,92.6% (inactive) and 99.2% (inactive)
7,CCCC(=O)Oc1ccc2ccccc2c1,94.4% (inactive)
8,CC(=O)Nc1ccc(OC(C)=O)cc1,-25.4% (active) and 104% (inactive)
9,C#CCOC(=O)C(N)CS (stereo not given),102% (inactive)
10,CNc1ccc(O)cc1,102% (inactive) and 87.4% (inactive)
11,OCCCc1ccccc1,117% (inactive)
12,O=C(Nc1ccccc1)OCC(CN1CCCCC1)OC(=O)Nc1ccccc1 (stereo not given),90.6% (inactive)
13,CC1(CO)CCCC1NCCNC1CCCC1(C)CO (stereo not given),102% (inactive) and 97% (inactive)
14,O=c1[nH]nnc2cc(Cl)ccc12,112% (inactive) and 109% (inactive)
15,O=[N+]([O-])c1ccc(N/N=C/C2CCCCCC2)c([N+](=O)[O-])c1,90.3% (inactive)
16,CC(=O)C[n+]1ccccc1Sc1ccc(Cl)cc1,84.7% (inactive)
17,O=[N+]([O-])c1ccc(N2CCN=N2)cc1,92.7% (inactive)
18,O=C1C2=C(Nc3cc(Cl)ccc3N2)OC1c1c[nH]c2ccc(COc3ccccc3)cc12 (stereo not given),59.3% (inactive)
19,Cc1cc2ccccc2c2cc3ccccc3cc12,105% (inactive)

# Same assay, conditions: 100 µM
row,Compound,growth
1,CS/C(=C\c1ccc(C(=O)c2ccc(C)cc2)n1C)S(C)=O (stereo not given),56.9% (inactive)
